Measurements from PubChem BioAssay.
Active and inactive are the calls of the source. Cut-off read from the data, not from the text of the source, unless noted: active = inhibition above about 33%; inactive = the rest.

Columns and labels:
[1] = biological target: Nuclear receptor coactivator 3 (Homo sapiens) (UniProt Q9Y6Q9); assay: SRC3 coactivator transcriptional activity inhibitors, confirmation, cell-based, luminescence, quadruplicate (AID 588792;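 active = mean inhibition over 43.08%, the solvent-only control mean plus 3 SD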;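 note: 0% = DMSO treated cells and 100% = gossypol at 36 µM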); conditions: HEK293 GAL4-SRC3 luciferase reporter, at 3.6 µM, stronger effect = higher value
[2] = system: transactivating tegument protein VP16 (Human herpesvirus 1), Gal4-VP16 luciferase reporter; assay: VP16 transactivation inhibitors, counter-screen for SRC3 inhibitor project, cell-based, luminescence, high throughput (AID 588794; in the data active = inhibition above about 30%); conditions: mammalian cells, VP16-driven luciferase reporter luminescence; at 3.6 µM; stronger effect = higher value
[3] = biological target: Nuclear receptor coactivator 1 (Homo sapiens) (UniProt Q15788); assay: SRC1 coactivator transcriptional activity inhibitors, confirmation, cell-based, luminescence, quadruplicate (AID 588820;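 active = mean inhibition above 46.68%, the untreated control wells mean plus 3 SD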;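 note: 0% = DMSO wells and 100% = gossypol 36 µM treated wells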); conditions: HEK293 GAL4-SRC1 luciferase reporter, at 3.6 µM, stronger effect = higher value
[4] = VP16 transactivation inhibitors, counter-screen for SRC1 inhibitor project, cell-based, luminescence, high throughput (AID 588824; in the data active = inhibition above about 25%); conditions: cell-based VP16 transactivation luciferase luminescence; at 3.6 µM; stronger effect = higher value
[5] = StAR promoter reporter inhibitors, counter-screen for LRH-1 inverse agonist project, cell-based, luminescence, high throughput (AID 651611; in the data active = inhibition above about 28%); conditions: StAR promoter luciferase reporter counterscreen, at 3.6 µM, stronger effect = higher value
[6] = biological target: Nuclear receptor subfamily 5 group A member 2 (Homo sapiens) (UniProt O00482); assay: LRH-1 (NR5A2) inverse agonists, retest, confirmation, cell-based, luminescence (AID 651613; in the data active = inhibition above about 42%;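 note: HEK293T cells co-transfected with LRH-1 and StAR promoter luciferase reporter; 0% = vehicle wells and 100% = parental cells lacking receptor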); conditions: cell-based LRH-1 luciferase reporter, inverse agonism; at 3.6 µM; stronger effect = higher value
[7] = biological target: Steroidogenic factor 1 (Homo sapiens) (UniProt Q13285); assay: SF1 (NR5A1) inverse agonists, counter-screen for LRH-1 inverse agonist project, cell-based, luminescence, high throughput (AID 651614; in the data active = inhibition above about 44%;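 note: cells cotransfected with StAR promoter reporter and SF1 expression vector; 0% = vehicle on cells with receptor and 100% = vehicle on cells lacking receptor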); conditions: cell-based SF1 luciferase reporter, at 3.6 µM, stronger effect = higher value
[8] = VP16 transactivation reporter inhibitors, counter-screen for LRH-1 inverse agonist project, cell-based, luminescence, high throughput (AID 651615); conditions: Gal4-VP16 luciferase reporter cells, at 3.6 µM, stronger effect = higher value

Measured: inhibition

Nuclear receptor coactivator 3 (Homo sapiens), sequence (Q9Y6Q9 whole entry, looked up, the tested form may be a part): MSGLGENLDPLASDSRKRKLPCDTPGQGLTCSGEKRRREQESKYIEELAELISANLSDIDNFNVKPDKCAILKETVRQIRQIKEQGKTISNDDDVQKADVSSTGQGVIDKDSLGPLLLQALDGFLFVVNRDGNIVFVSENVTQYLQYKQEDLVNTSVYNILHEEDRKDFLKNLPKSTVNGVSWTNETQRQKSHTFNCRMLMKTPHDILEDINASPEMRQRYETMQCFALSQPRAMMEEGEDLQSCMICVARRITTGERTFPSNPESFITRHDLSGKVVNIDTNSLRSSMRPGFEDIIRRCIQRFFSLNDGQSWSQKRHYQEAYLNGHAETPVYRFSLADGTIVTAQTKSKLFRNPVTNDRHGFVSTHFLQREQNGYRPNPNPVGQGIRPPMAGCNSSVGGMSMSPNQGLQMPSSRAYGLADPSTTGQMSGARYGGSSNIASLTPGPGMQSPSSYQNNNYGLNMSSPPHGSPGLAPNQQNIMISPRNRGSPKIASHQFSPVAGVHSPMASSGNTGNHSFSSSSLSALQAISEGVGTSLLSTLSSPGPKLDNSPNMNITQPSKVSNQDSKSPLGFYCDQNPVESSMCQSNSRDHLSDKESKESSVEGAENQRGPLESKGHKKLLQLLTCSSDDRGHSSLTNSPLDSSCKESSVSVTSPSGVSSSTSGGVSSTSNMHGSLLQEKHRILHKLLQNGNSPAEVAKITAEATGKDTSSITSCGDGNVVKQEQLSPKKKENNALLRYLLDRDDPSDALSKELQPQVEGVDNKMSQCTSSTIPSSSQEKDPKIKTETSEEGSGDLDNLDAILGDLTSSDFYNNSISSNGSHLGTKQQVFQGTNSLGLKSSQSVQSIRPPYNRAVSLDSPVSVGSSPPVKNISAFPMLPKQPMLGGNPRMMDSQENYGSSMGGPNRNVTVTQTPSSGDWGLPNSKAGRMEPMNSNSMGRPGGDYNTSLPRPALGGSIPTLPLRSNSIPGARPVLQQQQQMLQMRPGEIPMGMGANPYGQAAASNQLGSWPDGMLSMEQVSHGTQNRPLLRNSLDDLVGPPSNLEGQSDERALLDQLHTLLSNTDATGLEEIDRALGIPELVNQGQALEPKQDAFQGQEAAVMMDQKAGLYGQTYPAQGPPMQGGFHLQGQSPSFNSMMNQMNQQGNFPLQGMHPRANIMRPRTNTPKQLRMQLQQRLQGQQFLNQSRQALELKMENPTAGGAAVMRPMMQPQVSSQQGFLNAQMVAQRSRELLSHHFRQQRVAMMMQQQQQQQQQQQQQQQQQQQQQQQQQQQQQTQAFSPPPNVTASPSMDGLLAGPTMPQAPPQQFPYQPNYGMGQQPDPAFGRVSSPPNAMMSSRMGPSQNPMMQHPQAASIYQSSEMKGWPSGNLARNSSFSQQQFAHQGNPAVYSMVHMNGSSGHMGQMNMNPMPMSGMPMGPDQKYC
Steroidogenic factor 1 (Homo sapiens), sequence (Q13285 whole entry, looked up, the tested form may be a part): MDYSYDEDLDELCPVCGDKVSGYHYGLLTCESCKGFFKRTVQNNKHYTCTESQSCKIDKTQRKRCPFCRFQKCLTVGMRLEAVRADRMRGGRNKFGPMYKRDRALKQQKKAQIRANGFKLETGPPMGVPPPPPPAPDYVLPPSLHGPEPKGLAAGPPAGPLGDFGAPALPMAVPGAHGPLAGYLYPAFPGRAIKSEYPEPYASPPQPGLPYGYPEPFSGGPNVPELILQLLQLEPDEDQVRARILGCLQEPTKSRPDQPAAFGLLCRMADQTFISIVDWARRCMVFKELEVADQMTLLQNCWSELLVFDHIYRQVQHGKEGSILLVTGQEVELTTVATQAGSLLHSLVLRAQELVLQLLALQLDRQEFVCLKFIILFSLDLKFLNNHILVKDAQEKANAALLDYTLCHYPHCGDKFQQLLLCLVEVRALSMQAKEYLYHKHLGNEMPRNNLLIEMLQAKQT
Nuclear receptor coactivator 1 (Homo sapiens), sequence (Q15788 whole entry, looked up, the tested form may be a part): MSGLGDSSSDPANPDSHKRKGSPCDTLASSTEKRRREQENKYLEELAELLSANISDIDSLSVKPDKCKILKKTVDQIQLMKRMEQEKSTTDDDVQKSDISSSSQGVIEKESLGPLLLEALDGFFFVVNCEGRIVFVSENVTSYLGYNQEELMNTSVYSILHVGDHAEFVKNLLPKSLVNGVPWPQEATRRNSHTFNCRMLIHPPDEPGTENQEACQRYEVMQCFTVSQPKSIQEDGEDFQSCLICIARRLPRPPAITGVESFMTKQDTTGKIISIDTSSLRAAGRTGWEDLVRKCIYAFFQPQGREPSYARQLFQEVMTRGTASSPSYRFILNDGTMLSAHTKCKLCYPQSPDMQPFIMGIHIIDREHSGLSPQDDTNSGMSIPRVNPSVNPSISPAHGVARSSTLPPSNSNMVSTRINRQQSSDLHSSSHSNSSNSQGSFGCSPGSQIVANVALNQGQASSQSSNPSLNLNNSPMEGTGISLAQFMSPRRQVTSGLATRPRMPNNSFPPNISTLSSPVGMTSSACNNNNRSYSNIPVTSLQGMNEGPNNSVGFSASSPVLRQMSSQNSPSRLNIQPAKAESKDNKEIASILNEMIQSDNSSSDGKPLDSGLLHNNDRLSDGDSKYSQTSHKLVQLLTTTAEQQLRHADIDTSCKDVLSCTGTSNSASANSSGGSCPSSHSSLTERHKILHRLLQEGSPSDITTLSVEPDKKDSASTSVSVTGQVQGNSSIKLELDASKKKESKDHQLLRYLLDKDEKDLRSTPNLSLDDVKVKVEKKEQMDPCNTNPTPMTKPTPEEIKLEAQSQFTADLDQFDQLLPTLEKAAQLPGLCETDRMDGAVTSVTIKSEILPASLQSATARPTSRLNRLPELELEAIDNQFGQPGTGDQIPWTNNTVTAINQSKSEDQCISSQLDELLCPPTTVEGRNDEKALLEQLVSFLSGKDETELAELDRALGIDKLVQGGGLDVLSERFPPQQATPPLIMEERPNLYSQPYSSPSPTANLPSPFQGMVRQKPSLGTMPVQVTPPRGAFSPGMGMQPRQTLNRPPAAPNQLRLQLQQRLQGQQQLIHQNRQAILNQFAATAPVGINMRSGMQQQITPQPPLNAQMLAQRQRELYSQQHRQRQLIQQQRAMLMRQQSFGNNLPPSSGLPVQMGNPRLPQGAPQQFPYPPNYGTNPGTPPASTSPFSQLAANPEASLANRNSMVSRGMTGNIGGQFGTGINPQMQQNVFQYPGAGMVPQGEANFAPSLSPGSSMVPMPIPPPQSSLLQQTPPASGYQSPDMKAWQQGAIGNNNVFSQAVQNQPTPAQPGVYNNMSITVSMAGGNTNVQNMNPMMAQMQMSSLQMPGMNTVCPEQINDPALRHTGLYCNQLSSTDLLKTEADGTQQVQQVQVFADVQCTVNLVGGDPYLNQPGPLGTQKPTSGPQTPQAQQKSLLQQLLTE
Nuclear receptor subfamily 5 group A member 2 (Homo sapiens), sequence (O00482 whole entry, looked up): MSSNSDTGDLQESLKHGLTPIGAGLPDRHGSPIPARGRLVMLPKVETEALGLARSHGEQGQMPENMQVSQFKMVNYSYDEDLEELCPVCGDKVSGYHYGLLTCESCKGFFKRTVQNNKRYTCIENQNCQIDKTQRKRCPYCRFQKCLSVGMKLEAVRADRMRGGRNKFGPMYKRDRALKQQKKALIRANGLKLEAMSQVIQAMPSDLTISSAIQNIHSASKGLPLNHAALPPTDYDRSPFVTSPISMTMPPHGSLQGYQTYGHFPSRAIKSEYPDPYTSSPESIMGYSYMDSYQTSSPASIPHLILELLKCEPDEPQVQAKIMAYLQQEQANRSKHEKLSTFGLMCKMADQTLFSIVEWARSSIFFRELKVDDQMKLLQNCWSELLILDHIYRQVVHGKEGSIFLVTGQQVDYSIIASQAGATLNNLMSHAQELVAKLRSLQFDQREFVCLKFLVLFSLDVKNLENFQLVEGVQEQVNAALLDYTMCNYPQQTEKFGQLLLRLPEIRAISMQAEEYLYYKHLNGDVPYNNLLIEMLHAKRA

O=C1C(=O)c2cccnc2-c2ncccc21
active: [1] 99.2% | [2] 97.1% | [3] 97.1% | [4] 96.7% | [5] 99.4% | [6] 110% | [7] 99.5% | [8] 99.6%

c1ccc(-c2cccc(-c3ccccn3)n2)nc1
active: [1] 75.8% | [2] 39.9% | [3] 56.6% | [4] 32% | [5] 82.3% | [6] 96.7% | [7] 71.8% | [8] 41.8%

CCCCC(=O)NC(c1ccc(Cl)cc1)c1ccc2cccnc2c1O (stereo unspecified)
active: [1] 66.9% | [2] 62.4% | [3] 51.3% | [4] 62.2% | [5] 67.9% | [6] 87.8% | [7] 86.1% | [8] 69.1%

CC#CC[N+](C)(C)CCCCCCCCCCCC
active: [2] 39.2% | [4] 32.1% | [5] 33% | [6] 65.2% | [7] 65.9% | [8] 63.5%
inactive: [1] 32.2% | [3] 22.1%

O=C(c1ccccc1)c1c2c(cc3sc4ccccc4[n+]13)-c1cccc3cccc-2c13
inactive: [3] 29.4%
active: [1] 49% | [2] 61.2% | [4] 64.6% | [5] 47.8% | [6] 99.3% | [7] 75.1% | [8] 81.7%

CC1(C)CC(N2CCN(c3ccccc3)CC2)=CC(=[N+]2CCCC2)C1
active: [2] 37.6% | [4] 33.1% | [5] 30% | [6] 73.2% | [7] 66.5% | [8] 63.7%
inactive: [1] 23.8% | [3] 2.88%

COc1ccc(-c2cn(-c3ccc(OC)cc3)c3[n+]2-c2ccccc2CC3)cc1
inactive: [3] 34.7%
active: [1] 46.3% | [2] 55.9% | [4] 59.9% | [5] 40.8% | [6] 88.8% | [7] 82.3% | [8] 77.8%

COc1ccc2[nH]c3c(C)c4ccncc4c(C)c3c2c1
inactive: [1] -29% | [3] 24.4%
active: [2] 53.7% | [4] 52.5% | [5] 60.9% | [6] 67.1% | [7] 68.7% | [8] 72.1%

COc1ccc(/C=C/c2cc(-c3ccc(C)cc3)o[n+]2C)cc1
active: [1] 65.6% | [2] 74.6% | [3] 56.2% | [4] 71.5% | [5] 62.3% | [6] 98.9% | [7] 89.8% | [8] 83.6%

Cc1cccn2c(=O)c3cc(C(=O)NCCN4CCOCC4)c(=N)n(Cc4ccc(F)cc4)c3nc12
active: [2] 41.6% | [4] 28.3% | [5] 45.4% | [6] 73.9% | [7] 61.6% | [8] 60.1%
inactive: [1] 36.9% | [3] 44.4%

COc1ccc(Cn2c(-c3ccc(C)cc3)c[n+]3ccccc23)cc1
active: [2] 52.1% | [4] 54.5% | [5] 50.2% | [6] 96.1% | [7] 79.5% | [8] 74%
inactive: [1] 35.9% | [3] 19.8%

Cc1cc2c(=Cc3ccc(N(C)C)cc3)c3ccccc3n2[n+]1C
inactive: [3] 23.9%
active: [1] 44.8% | [2] 74.8% | [4] 74.5% | [5] 76.2% | [6] 108% | [7] 89.4% | [8] 93.4%

COC1C=CC=C(C)C(=O)NC2=CC(=O)C(N)=C(CC(C)CC(OC)C(O)C(C)C=C(C)C1OC(N)=O)C2=O (stereo unspecified)
inactive: [3] 18.4%
active: [1] 78.9% | [2] 81.6% | [4] 82.3% | [5] 73.2% | [6] 93.7% | [7] 85.5% | [8] 85.7%

CC1=NN(c2nc3ccccc3[nH]2)C(=O)C1Cc1ccccc1 (stereo unspecified)
active: [1] 53.5% | [2] 68% | [3] 48.1% | [4] 67.5% | [5] 70.3% | [6] 101% | [7] 88.7% | [8] 83.6%

Cc1ccc2[nH]c3c(c2c1)CCCC3NC(=O)CCl (stereo unspecified)
inactive: [3] 44.3%
active: [1] 87.4% | [2] 84.2% | [4] 82.4% | [5] 92% | [6] 106% | [7] 96.3% | [8] 92.3%

CN(C)c1ccc(/C=C/c2ccc3ccccc3n2)cc1
active: [5] 55.6% | [6] 59.3% | [7] 72.4%
inactive: [1] 33.3% | [2] 29% | [3] 0.35% | [4] 14.3% | [8] 29.4%

CN(C)c1ncnc2c1nnn2C1OC(CO)C(O)C1O (stereo unspecified)
active: [1] 82.7% | [2] 81.1% | [4] 81% | [5] 91.3% | [6] 105% | [7] 93.5% | [8] 88.8%
inactive: [3] 29.6%
